# sEH inh – soluble epoxide hydrolase inhibitors, primary screen, biochemical, human sEH; recombinant human sEH enzymatic activity assay; inhibition, % at 2 µM; actives 0.34% (n = 91,000); in the data active = inhibition above about 80%
# LYP inh 2 – PTPN22 phosphatase inhibitors, primary screen, biochemical, DiFMUP fluorescence, 2 µM; Tyrosine-protein phosphatase non-receptor type 22 (Homo sapiens), Q9Y2R2; recombinant LYP catalytic domain; inhibition, % at 2 µM; actives 0.21% (n = 96,000);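 active = inhibition at 2 µM at or above a set limit, the screen mean plus 3 SD, cut at about 24% in these data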
# BAP1 inh – inhibitors of BAP1 deubiquitinase, primary screen, biochemical, Ub-AMC fluorescence, kinetic. recombinant BAP1, Ub-AMC hydrolysis fluorescence kinetic; stronger effect = lower value. Ubiquitin carboxyl-terminal hydrolase BAP1 (Homo sapiens), Q92560. calls only at 20 µM. AID 436, 2006. actives 0.48% (n = 72,000);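 active = activity remaining at or below 50% of control, provided the compound also passes the data quality filters; inactive = the rest, including low values that fail the filters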
# Target sequence (Q92560 whole entry, looked up): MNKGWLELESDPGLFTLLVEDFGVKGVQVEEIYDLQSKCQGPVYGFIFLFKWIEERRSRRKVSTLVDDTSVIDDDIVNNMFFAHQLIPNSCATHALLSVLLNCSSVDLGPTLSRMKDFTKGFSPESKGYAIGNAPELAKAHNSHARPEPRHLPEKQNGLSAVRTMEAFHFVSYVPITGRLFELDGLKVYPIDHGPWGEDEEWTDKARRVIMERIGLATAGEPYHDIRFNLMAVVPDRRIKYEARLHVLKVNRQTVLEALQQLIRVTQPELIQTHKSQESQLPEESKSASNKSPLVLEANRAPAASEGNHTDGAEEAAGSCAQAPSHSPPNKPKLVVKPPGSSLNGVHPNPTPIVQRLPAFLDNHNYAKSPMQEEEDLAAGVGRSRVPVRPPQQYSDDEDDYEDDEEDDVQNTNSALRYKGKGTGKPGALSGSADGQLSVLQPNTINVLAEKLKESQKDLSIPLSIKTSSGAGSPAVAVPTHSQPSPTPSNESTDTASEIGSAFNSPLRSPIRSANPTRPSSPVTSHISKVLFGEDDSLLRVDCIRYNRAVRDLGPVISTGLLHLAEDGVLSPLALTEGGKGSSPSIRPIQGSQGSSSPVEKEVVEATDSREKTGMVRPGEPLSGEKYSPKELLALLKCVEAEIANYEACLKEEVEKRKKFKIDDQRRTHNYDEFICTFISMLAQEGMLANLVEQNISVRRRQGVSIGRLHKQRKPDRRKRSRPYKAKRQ
# PTPN22 act – LYP phosphatase activators, primary screen, biochemical, DiFMUP fluorescence, 2 µM | actives 0.11% (n = 96,000) | AID 697, 2007 | recombinant LYP; 0 = plate median, 100 = signal doubled | Tyrosine-protein phosphatase non-receptor type 22 (Homo sapiens), Q9Y2R2 | activation, % at 2 µM;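 active = activation at 2 µM above a set limit, the mean plus 5 SD, cut at about 37% in these data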
# Candida biofilm – clotrimazole potentiators killing Candida biofilms, primary screen, with clotrimazole, Alamar Blue; actives 0.14% (n = 85,000); C. albicans biofilm + clotrimazole; inhibition, % at 6 µM; AID 834, 2007;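 active = inhibition above 20%; inactive = inhibition below 20%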;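 note: preformed 24 hr biofilms exposed to compound for 48 hr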
# sEH act – soluble epoxide hydrolase activators, primary screen, biochemical, human sEH | activation, % at 2 µM | Bifunctional epoxide hydrolase 2 (Homo sapiens), P34913 | AID 717, 2007 | actives 0.04% (n = 91,000) | purified human sEH enzymatic activity, activator screen; in the data active = activation above about 37%
# BAP1 inh confirm – BAP1 deubiquitinase inhibitors, hit retest, confirmation, orthogonal assay, biochemical, Ub-ethyl ester substrate, HPLC readout; shares compounds with BAP1 inh; purified BAP1, Ub-ethyl ester hydrolysis; stronger effect = lower value; % of control activity, % at 20 µM; actives 8% (n = 310); AID 753, 2007;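 active = percent of control activity at or below 60%; inconclusive = HPLC trace unusable from injection failure or solvent front hiding peaks; inactive = the rest, plus ubiquitin peak ratio over a set limit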
# Hits are given with their value; 0 = inactive; ? = inconclusive; - = no result shown; + = active, no number. In the library only some 0.79% were active in any assay of this set; here they are far more common.
SMILES,sEH inh,LYP inh 2,BAP1 inh,PTPN22 act,Candida biofilm,sEH act,BAP1 inh confirm
Cc1ccc2cc3c(NC(=O)c4ccco4)nn(CC(C)C)c3nc2c1,0,0,+,0,0,0,0
O=C1c2ccc([N+](=O)[O-])cc2C(=O)N1c1ccccc1-c1ccccc1,-,-,0,-,-,-,-
Cc1sc2nc(SCCCC(=O)NCCO)[nH]c(=O)c2c1C,-,-,0,-,-,-,-
N#C/C(=C\c1ccc[nH]1)Sc1nc2ccccc2s1,-,-,+,-,0,-,0
CCOc1cc2[nH]c(=S)n(CCCCC(=O)NCc3ccco3)c(=O)c2cc1OCC,-,-,+,-,0,-,0
Cc1ccccc1N1CCN(Cc2c(C#N)c3ccccc3n2C)CC1,0,0,+,0,0,0,0
O=c1[nH]c(SCc2ccc(F)cc2)nc2c1cnn2-c1ccc(F)cc1,0,0,+,0,0,0,57.3
COc1ccc(NC(=O)c2nc[nH]c2C(=O)Nc2ccccc2C)cc1,0,0,+,0,0,0,0
CN(CC(=O)N1CCN(c2ccc(F)cc2)CC1)S(=O)(=O)c1ccc(F)cc1,0,0,+,0,0,0,0
COc1ccc(-c2noc(-c3ccc(Cl)cc3)n2)cc1,0,0,+,0,0,0,0
COc1ccccc1NC(=O)c1cc2n(n1)C(C(F)(F)F)CC(c1ccc3c(c1)OCO3)N2 (stereo not drawn),0,0,-,0,0,0,-
CC1CCN(S(=O)(=O)c2ccc(NC(=O)Cn3nnc(-c4ccccc4)n3)cc2)CC1,0,0,0,0,0,0,-
C(=Cc1ccccc1)C1=Nc2ccccc2NC(c2ccccc2)C1 (stereo not drawn),-,-,0,-,-,-,-
Cc1cc(C(=O)O)ccc1N/C=C1\CCCC(C)C1=O (stereo not drawn),0,0,-,0,0,0,-
CN(C)CCNC(=O)c1cc2c(s1)-c1ccccc1OC2,-,0,-,0,0,-,-
Cc1cccc(NC(=O)C(C)(C(F)(F)F)C(F)(F)F)c1,-,-,0,-,-,-,-
COc1ccc(OC)c(NC(=O)c2cc3n(n2)C(C(F)(F)F)CC(c2ccc4c(c2)OCO4)N3)c1 (stereo not drawn),-,0,+,0,0,-,0
CC1=C(C(=O)OCc2ccc(C)cc2)C(c2ccccc2OC(C)C)NC(=O)N1 (stereo not drawn),-,-,0,-,-,-,-
CC1CCC/C(=C\Nc2ccc(O)cc2)C1=O (stereo not drawn),0,0,+,0,0,0,0
Cc1ccc(-c2c(C)sc(=NC(=O)c3ccco3)n2C)cc1,0,0,-,0,-,0,-
CCCSC1=N/C(=C\C=C\c2ccco2)C(=O)S1,0,0,+,0,0,0,0
O=C1SC(SCc2ccccc2)=N/C1=C\c1ccco1,0,0,-,0,0,0,-
Cc1csc(NC(=O)c2cc3c(s2)-c2ccccc2OC3)n1,0,0,+,0,0,0,0
CCOC(=O)c1nnn(-c2nonc2N)c1COc1cc(C)c(Cl)c(C)c1,0,0,+,0,0,0,0
Cc1ccc(SCc2c(C#N)c3ccccc3n2C)cc1,0,0,0,0,0,0,-
SMILES,sEH inh,LYP inh 2,BAP1 inh,PTPN22 act,Candida biofilm,sEH act,BAP1 inh confirm
Cc1ccc(N2C(=O)[C@@H]3[C@H](C2=O)C2c4ccccc4C=CN2[C@@H]3C(=O)c2ccco2)cc1 (stereo partly drawn),0,0,0,0,-,0,-
O=C(CSc1nnc(C2CC2)n1Cc1ccccc1)c1cc2ccccc2o1,0,0,+,0,0,0,0
COc1ccc(C(=O)Nc2ccc(N3C(=O)c4ccc(Cl)cc4C3=O)c(C)c2)cc1OC,-,-,0,-,-,-,-
C=CCOC(=O)C(C#N)c1nc2ccccc2nc1N1CCN(Cc2ccc3c(c2)OCO3)CC1 (stereo not drawn),-,-,+,-,0,-,0
O=C(CSc1nnc(COc2ccc3c(c2)CCCC3)o1)Nc1ccc(F)cc1,0,0,+,0,0,0,0
CCCCOC(=O)C1=C(C)NC2=C(C(=O)CCC2)C1c1ccc(OC)c(OC)c1OC (stereo not drawn),-,-,0,-,-,-,-
CC(=O)[C@@H]1[C@@H]2C(=O)N(Cc3ccccc3)C(=O)[C@@H]2C2c3ccccc3C=CN21 (stereo partly drawn),-,0,0,0,0,-,-
COc1ccc2cc(C(c3nnnn3Cc3ccccc3)N3CCCCCC3)c(=O)[nH]c2c1 (stereo not drawn),0,0,+,0,0,0,50.1
COc1ccc(-c2nnc(SCC(=O)Nc3cccc(Cl)c3)o2)cc1,0,0,+,0,0,0,0
CC(=O)C1=C(C)NC(SCC(=O)c2ccc(F)cc2)=C(C#N)C1c1ccco1 (stereo not drawn),-,0,0,0,-,-,-
CCCCNC(=O)C(C#N)c1nc2ccccc2nc1N1CCN(Cc2ccc3c(c2)OCO3)CC1 (stereo not drawn),-,-,-,-,0,-,-
COc1ccc2[nH]c(=O)c(CN(C(=O)c3ccccn3)C3CCCCC3)cc2c1,0,0,-,0,0,0,-
CC(C)(C)c1ccc(OC(=O)c2ccc([N+](=O)[O-])cc2)cc1,-,-,0,-,-,-,-
Cc1cc(C)cc(NC2=NC3(CCCCC3)N=C(N)N2)c1,0,0,0,0,0,0,-
COc1ccc(OC)c(C2CC(=O)N3CN(c4cccc(Cl)c4C)CSC3=C2C#N)c1 (stereo not drawn),0,0,+,0,0,0,0
COc1ccc(-c2nnc(SCC(=O)Nc3ccccc3OC)o2)cc1,0,0,0,0,0,0,-
CCc1c(C)sc(NC(=O)c2cccs2)c1C(=O)OC(C)C,0,0,0,0,0,0,-
COc1ccc(-c2noc(-c3ccccc3-c3ccccc3)n2)cc1,0,0,-,0,0,0,-
COc1ccc(OC)c2c1sc(=NC(=O)c1ccco1)n2C,0,0,+,0,0,0,0
Oc1cc(N=CC=Cc2cccc(Br)c2)ccc1-c1nc2ccccc2o1,-,-,0,-,-,-,-
CC1CC(C)CN(S(=O)(=O)c2ccc(C(=O)Nc3nc(-c4nc5ccccc5s4)cs3)cc2)C1 (stereo not drawn),-,-,0,-,-,-,-
CC1CCCN(S(=O)(=O)c2ccc(NC(=O)Cn3nnc(-c4ccccc4F)n3)cc2)C1 (stereo not drawn),0,0,+,0,0,0,26
Cc1ccc(-c2nnn(CC(=O)Nc3ccc(S(=O)(=O)N4CCC(C)CC4)cc3)n2)cc1,0,0,+,0,0,0,0
O=C(NCc1ccco1)c1cc2n(n1)C(C(F)(F)F)CC(c1ccc(Br)cc1)N2 (stereo not drawn),0,0,+,0,0,0,?
